Test results: PubChem BioAssay (EPA / NIEHS)
Results filed as inconclusive are left out. The source made the active and inactive calls. The calls were made as follows: active = hit-call score of the fitted dose curve at least 0.9, where 1 is the maximum; inconclusive = response in the unintended direction; inactive = score below 0.9.

Test: ATG_M_32_XSP2: Attagene TRANS-FACTORIAL Multi-Species (XSP2) HepG2 Assay for M19 Transcription Factor (Internal Marker) (AID 2283826)
Experimental: ATG_XSP2_multi-species_TRANS is a cell-based, multiplexed assay created by modifying the existing Attagene TRANS-FACTORIAL system to include a panel of nuclear receptors from some or all the following species: human (Homo sapiens), mouse (Mus musculus), frog (Xenopus laevis), zebrafish (Danio rerio), chicken (Gallus gallus), and turtle (Chrysemys picta). The ECOTOX-FACTORIAL format uses HepG2, a human liver cell line, with measurements taken at 24 hours after chemical dosing in a 24-well plate. Xsp2 included 3 nM 6-alpha-fluorotestosterone and 1.5 nM norgestrel to stimulate the androgen receptor.ATG_M_32_XSP2 is one of 29 assay components measured or calculated from the ATG_XSP2_multi-species_TRANS assay. It is designed to make measurements of mRNA induction, a form of inducible reporter, as detected with fluorescence intensity signals by Reverse transcription polymerase chain reaction (RT-PCR) and Capillary electrophoresis technology.This assay endpoint, ATG_M_32_XSP2, was analyzed in the positive analysis fitting direction relative to DMSO as the negative control and baseline of activity. Using a type of inducible reporter, measures of mRNA for gain-of-signal activity can be used to understand the background control at the transcription factor-level as they relate to the gene. Furthermore, this assay endpoint can be referred to as a secondary readout, because this assay has produced multiple assay endpoints where this one serves a background control function. To generalize the intended target to other relatable targets, this assay endpoint is annotated to the background measurement intended target family, where the subfamily is internal marker.
Human liver HepG2 cells are transiently transfected with multiple reporter transcription units (MRTUs) in 6-well plates using FuGene 6 reagent (Roche; 3 ml FuGene/1 mg DNA). The MRTU constructs are regulated by a cis-regulating element (promoter). […] A major difference between the CIS and TRANS system is that in CIS activities of endogenous TFs are measured, whereas the TRANS assay evaluates changes in activities of exogenous, chimeric NR-Gal4 proteins. […] At the end of 24 hour incubation, total RNA was isolated using TriZol reagent (Invitrogen). The isolated RNA is then reverse-transcribed using oligo(dT) primer and Mo-MLV reverse transcriptase (Invitrogen) with DNAse I (Ambion) treatment for 30 min. The one-tenth of the produced cDNA was amplified by PCR using Taq DNA polymerase (Invitrogen) and two reporter sequence-specific primers. The PCR products were fluorescently labeled by primer extension with 6-arboxyfluorescein (6-FAM) 5'-labeled reporter sequence-specific primer (2 min at 95 C, 20 s at 68 C and 10 min at 72 C) and these products were digested with 5U of HpaI (New England Biolabs) for 2h at 37 C. The fragments were purified using Qiaquick PCR columns (Qiagen), analyzed on an ABI 3130xL genetic analyzer (Applied Biosystems) with peak positions identified by using a set of X-rhodamine (ROX)-labeled MapMarker1000 molecular weight standards (BioVentures). The raw capillary electrophoresis data was processed using Attagraph software (Attagene).
With `CC(C)(c1cc(Cl)c(O)c(Cl)c1)c1cc(Cl)c(O)c(Cl)c1` the outcome was “inactive”. For `Oc1ccc2c(c1)-c1ccccc1C2`, the outcome was “inactive”. With `c1ccc(B(c2ccccc2)c2ccccc2)cc1` the outcome was “inactive”. In the case of `Oc1ccc(C(c2ccc(O)cc2)C(Cl)(Cl)Cl)cc1`, the outcome was “inactive”. For `N#Cc1ccc(C2CCCc3cncn32)cc1` (stereo not given), the outcome was “inactive”. For `C(=C(c1ccccc1)c1ccccc1)c1ccccc1`, the outcome was “inactive”. For `CCN(CC)CCOc1ccc(C(=C(Cl)c2ccccc2)c2ccccc2)cc1`, the outcome was “inactive”. For `CCCCC(CC)COC(=O)c1ccc(O)cc1` (stereo not given), the outcome was “inactive”. With `C#C[C@]1(O)CC[C@H]2[C@@H]3CCC4=CC(=O)CC[C@@H]4[C@H]3CC[C@@]21CC` the outcome was “inactive”. In the case of `Cc1oc(-c2ccccc2)nc1CCOc1ccc(C[C@H](Nc2ccccc2C(=O)c2ccccc2)C(=O)O)cc1`, the outcome was “inactive”. For `CC(C)(C)NC(=O)[C@H]1CC[C@H]2[C@@H]3CC[C@H]4NC(=O)C=C[C@]4(C)[C@H]3CC[C@]12C`, the outcome was “inactive”. With `CCN(Cc1c(F)cccc1Cl)c1c([N+](=O)[O-])cc(C(F)(F)F)cc1[N+](=O)[O-]` the outcome was “inactive”. In the case of `O=c1c(-c2ccc(O)cc2)coc2cc(O)ccc12`, the outcome was “inactive”. In the case of `O=C(Oc1ccccc1)c1ccc(O)cc1`, the outcome was “inactive”. In the case of `Oc1ccccc1Cc1ccccc1O`, the outcome was “inactive”. With `O=C(O)Cc1cc(I)c(Oc2ccc(O)c(I)c2)c(I)c1` the outcome was “inactive”. In the case of `C=C1C[C@H]2[C@@H]3C=C(C)C4=CC(=O)CC[C@]4(C)[C@H]3CC[C@]2(C)[C@@]1(OC(C)=O)C(C)=O`, the outcome was “inactive”. With `CCCCCCCCCCCCN` the outcome was “inactive”. In the case of `O=C(O)Cc1cc(I)c(Oc2cc(I)c(O)c(I)c2)c(I)c1`, the outcome was “inactive”. In the case of `Oc1ccc2cc(SSc3ccc4cc(O)ccc4c3)ccc2c1`, the outcome was “inactive”. For `CC(C)(c1ccc(O)cc1)c1ccc(O)cc1`, the outcome was “inactive”. In the case of `O=P(OC(CCl)CCl)(OC(CCl)CCl)OC(CCl)CCl`, the outcome was “inactive”. With `COc1ccc(C(=O)c2ccccc2)c(O)c1` the outcome was “inactive”. In the case of `CC/C(=C(\c1ccccc1)c1ccc(OCCN(C)C)cc1)c1ccccc1`, the outcome was “inactive”. For `CC(C)CCCCCCCOC(=O)c1ccccc1C(=O)OCCCCCCCC(C)C`, the outcome was “inactive”. With `c1ccc2c(c1)ccc1ccccc12` the outcome was “inactive”. With `Cc1c2ccccc2c(C)c2c1ccc1ccccc12` the outcome was “inactive”. In the case of `N[C@@H](Cc1cc(I)c(Oc2ccc(O)c(I)c2)c(I)c1)C(=O)O`, the outcome was “inactive”. In the case of `CC(C)CCCCCCc1ccc(O)cc1`, the outcome was “inactive”. For `O=c1cc(-c2ccccc2)oc2cc(O)cc(O)c12`, the outcome was “inactive”. In the case of `C=CCOC(Cn1ccnc1)c1ccc(Cl)cc1Cl` (stereo not given), the outcome was “inactive”. In the case of `Cc1c(C)c2c(c(C)c1O)CCC(C)(COc1ccc(CC3SC(=O)NC3=O)cc1)O2` (stereo not given), the outcome was “inactive”. With `CCC(C)(C)C1CCC(O)CC1` (stereo not given) the outcome was “inactive”. For `CCCCC(CC)CN1C(=O)C2C3C=CC(C3)C2C1=O` (stereo not given), the AC50 was 174 µM (active). In the case of `CC(C)(c1cc(Br)c(O)c(Br)c1)c1cc(Br)c(O)c(Br)c1`, the outcome was “inactive”. For `CCCOC(=O)c1ccc(O)cc1`, the outcome was “inactive”. In the case of `CCCCCCCCCCCCc1ccc(O)cc1`, the outcome was “inactive”. For `C=CCc1cc(S(=O)(=O)c2ccc(O)c(CC=C)c2)ccc1O`, the outcome was “inactive”. For `O=C(c1ccc(O)cc1)c1ccc(O)cc1O`, the outcome was “inactive”. With `CC(=O)c1cc2c(cc1C)C(C)(C)C(C)CC2(C)C` (stereo not given) the outcome was “inactive”.
